# High-throughput results deposited in PubChem BioAssay by SRMLSC.
# NADH coupling – blocks coupling enzymes of NAD/NADH assays; coupled PK/LDH NADH assays, four targets; IC50, µM (highest dose often 10 µM), without a hit: top-dose inhibition; 65,000 tested, 0.02% active;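 active = single-dose screening hits from any of four coupled enzyme assays that gave an IC50 when retested across doses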;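 note: the DPM-DC format reads NADH fluorescence rather than 340 nm absorbance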
# Spn DPM-DC inh – inhibitors of Streptococcus pneumoniae diphosphomevalonate decarboxylase; purified DPM-DC, PK/LDH coupled NADH fluorescence; calls only at 10 µM; 65,000 tested, 0.49% active;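 active = the 320 compounds with the highest percent inhibition in the single-dose primary screen, excluding strongly autofluorescent ones, cut at about 32% in these data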;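 note: kinetic rate of NADH fluorescence loss reporting ADP formed by the decarboxylase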
# PMK inhibit – blocks S. pneumoniae phosphomevalonate kinase. 65,000 tested, 0.49% active. purified PMK, PK/LDH-coupled NADH absorbance 340 nm. inhibition, % at 10 µM;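 active = top-ranked compounds by inhibition in the single 10 µM screen, taking a fixed number of the strongest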;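 note: 0% = full reaction with DMSO carrier and 100% = background rate without enzyme reaction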
# Spn MK inh – blocks S. pneumoniae mevalonate kinase | purified MK, PK/LDH-coupled NADH absorbance 340 nm | inhibition, % at 10 µM | 65,000 tested, 0.48% active | AID 555;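 active = ranked among the strongest by inhibition in the single 10 µM screen, a fixed top-ranked set picked for dose follow-up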
# * marks the source's active call; other numbers are inactive results; i = inactive; · = not tested or not shown; + = active, no number; [ ] = another dose, or the depositor's remark. Hits are enriched below; roughly 1.3% of the tested compounds scored in any of these assays.
SMILES,NADH coupling,Spn DPM-DC inh,PMK inhibit,Spn MK inh
Cc1cc(=O)oc2cc(OC(C)C(=O)O)c(Cl)cc12 (stereo not drawn),25%,+,19,0
OCc1nn2c(c1Br)NC(c1ccccc1)CC2C(F)(F)F (stereo not drawn),6%,i,11,4
O=C(O)CCn1nnc(-c2cccs2)n1,26%,+,13,0
CCOC(=O)c1cccc(N2C(=O)c3ccccc3S2(=O)=O)c1,7%,i,5,6
COc1ccc(CN2CCN(C(=O)c3cccs3)CC2)cc1Br,21%,i,13,49*
CC(C)(C)c1ccccc1OCCCCCNCCO,32%,i,52*,44*
CSc1nnc(-c2ccccc2)o1,3%,i,2,7
COc1ccc(CN2CCC(C(=O)N3CCN(c4ccccc4F)CC3)CC2)cc1OC,17%,i,0,52*
CC(C)=CCCC(C)N(C=O)C(C)CCC=C(C)C (stereo not drawn),2%,i,0,2
COc1ccc(N2CCN(CCCNS(=O)(=O)c3c(C)noc3/C=C/N(C)C)CC2)cc1,5%,i,6,5
O=C(NCc1cccnc1)c1ccc2c(=O)n(CCCN3CCCC3=O)c(=S)[nH]c2c1,24%,+,13,6
Cc1cnc(SCCc2ccncc2)nc1C,6%,+,3,16
COc1ccc(CN2CCN(c3cccc(C)c3C)CC2)cc1OC,21%,i,12,51*
CCOc1cc(CN2CCN(c3ccc(C(C)=O)cc3)CC2)ccc1OC,15%,i,0,44*
Cn1c(=O)n(CCc2ccccc2)c(=O)c2c1nc1n2CCN1c1ccccc1,7%,i,12,10
CCC(=O)Nc1cccc(NC(=O)CN2CCN(c3ccccc3OC)CC2)c1,4%,i,4,9
FC(F)(F)c1cc(-c2ccco2)nc(-n2nnc3ccccc32)n1,11%,+,11,5
COCCOC(=O)c1c(C)oc2ccc(NS(=O)(=O)c3ccc(F)cc3)cc12,5%,+,0,10
Cn1c(=O)oc2cc(S(=O)(=O)Nc3cccc4c3CCCC4)ccc21,6%,i,6,12
N#CC(C(=O)NC1CCCCC1)c1nc2ccccc2nc1N1CCCCC1 (stereo not drawn),55%,+,41*,31
CCOC(=O)c1cnc(Nc2ccc(OCC)cc2)nc1C,4%,i,8,4
CCCCOc1ccccc1NC(=O)CSc1nnnn1C(C)(C)C,7%,i,15,7
Cc1cccc(N(C)c2cc(C)nc3nc(C)nn23)c1,7%,i,13,7
COCCCNC(=O)c1ccc(N2CCCC2)c(NS(=O)(=O)c2ccc(C)cc2)c1,11%,i,25*,8
COc1cccc(OC)c1C(=O)N1CCN(Cc2ccccc2C)CC1,17%,i,0,48*
SMILES,NADH coupling,Spn DPM-DC inh,PMK inhibit,Spn MK inh
COc1ccc(C2C(=O)N(C3CCCCC3)CC(=O)N2CCc2ccccc2)cc1OC (stereo not drawn),9%,i,26*,0
CCOC(=O)CSc1nnc(CNC(=O)c2ccc(OC)cc2)n1C1CCCCC1,7%,i,19,2
CCC1(CC)NC(=O)N(CC(=O)Nc2sc3c(c2C(N)=O)CCC3)C1=O,8%,i,19,0
COCCCNC(=O)C(C#N)c1nc2ccccc2nc1N1CCN(Cc2ccccc2)CC1 (stereo not drawn),2%,i,0,6
OCC#CCSc1nnc(-c2ccc(Br)cc2)o1,7%,i,10,11
CC1(C(=O)NC2CCCCCCC2)CCC(=O)N1Cc1ccco1 (stereo not drawn),11%,i,31*,2
FC(F)(F)c1cccc(CN2CCCCCC2)c1,17%,i,5,45*
COc1cccc(CN2CCN(C(=O)c3cccc4ccccc34)CC2)c1OC,5%,i,9,7
O=C(Nc1ccccc1-c1ccccc1)C1CCCN(c2ncccn2)C1 (stereo not drawn),5%,i,8,0
Cc1ccc(C(C)NC(=O)c2ccco2)cc1C (stereo not drawn),2%,i,0,4
